In the library only some 2.6% were active in any assay of this set; here they are far more common.
PHOSPHO1 block = PubChem AID 1565. recombinant PHOSPHO1, absorbance phosphatase assay. Phosphoethanolamine/phosphocholine phosphatase (Homo sapiens), Q8TCT1. hit rate 1.1% among 290,000. inhibition, % at 13.3 µM; in the data active means inhibition above about 60%
A3G deaminase = APOBEC3G DNA deaminase inhibitors, primary screen, biochemical, fluorescence, single-stranded DNA substrate, uHTS; DNA dC->dU-editing enzyme APOBEC-3G (Homo sapiens), Q9HC16; recombinant A3G, ssDNA deamination FAM/TAMRA fluorescence; inhibition, % at 20 µM; hit rate 0.28% among 330,000; AID 493012, 2011;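 active means inhibition of at least 40% at 20 µM, with no more than 30% in the related APOBEC3A deaminase screen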;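 further: plate controls were DMSO wells with A3G for no effect and wells lacking A3G enzyme for full effect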
MLLE-PAM2 inh = inhibitors of PABP1 MLLE–PAM2 peptide binding, primary screen, biochemical, fluorescence polarization, FITC-PAM2, GST-MLLE. AID 588489, 2011. inhibition, % at 20 µM. hit rate 0.36% among 360,000. Polyadenylate-binding protein 1 (Homo sapiens), P11940; in the data active means inhibition above about 35%, passing the limit was not always enough;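 further: plate controls were DMSO wells with GST-MLLE for no effect and wells lacking GST-MLLE protein for full effect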
Target sequence (P11940 whole entry, looked up): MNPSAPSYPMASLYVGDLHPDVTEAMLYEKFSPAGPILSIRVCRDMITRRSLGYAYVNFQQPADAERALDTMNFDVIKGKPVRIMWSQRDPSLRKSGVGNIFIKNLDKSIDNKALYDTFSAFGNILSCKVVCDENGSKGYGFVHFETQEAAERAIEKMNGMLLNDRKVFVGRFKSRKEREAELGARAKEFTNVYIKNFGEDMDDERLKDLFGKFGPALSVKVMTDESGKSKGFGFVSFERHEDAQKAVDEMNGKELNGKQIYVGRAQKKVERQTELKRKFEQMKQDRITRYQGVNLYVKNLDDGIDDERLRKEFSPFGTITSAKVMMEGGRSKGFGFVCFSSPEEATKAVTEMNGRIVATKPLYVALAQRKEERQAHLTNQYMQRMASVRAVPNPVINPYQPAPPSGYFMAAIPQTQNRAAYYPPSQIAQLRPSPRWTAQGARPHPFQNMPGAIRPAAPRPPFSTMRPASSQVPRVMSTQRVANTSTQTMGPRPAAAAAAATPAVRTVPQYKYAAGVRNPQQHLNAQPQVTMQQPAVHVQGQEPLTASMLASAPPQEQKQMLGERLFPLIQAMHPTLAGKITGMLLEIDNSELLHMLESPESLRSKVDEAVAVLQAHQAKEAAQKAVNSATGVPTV
PABP FP inh = PABP poly(A) RNA binding inhibitors, primary screen, biochemical, fluorescence polarization, uHTS | calls only at 35 µM | Polyadenylate-binding protein 1 (Homo sapiens), P11940 | AID 2014, 2009 | hit rate 1% among 290,000;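 further: calls also rest on retests at 20 µM and on dose response follow-up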
eIF4H inh = human eIF4H binding inhibitors, primary screen, translation initiation inhibitor project, biochemical, uHTS, fluorescence polarization | Eukaryotic translation initiation factor 4H (Homo sapiens), Q15056 | eIF4H fluorescence polarization binding assay | inhibition, % at 35 µM | hit rate 0.94% among 290,000;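 further: calls also rest on retests at 20 µM and on dose response follow-up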
APOBEC3A inh = APOBEC3A ssDNA deaminase inhibitors, primary screen, selectivity assay for APOBEC3G inhibitor project, biochemical, FAM/TAMRA oligo cleavage fluorescence; DNA dC->dU-editing enzyme APOBEC-3A (Homo sapiens), P31941; recombinant A3A, FAM/TAMRA ssDNA deamination fluorescence; inhibition, % at 20 µM; hit rate 0.41% among 330,000;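 active means at least 40% inhibition at 20 µM here, with at most 30% in a related deaminase screen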;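 further: plate controls were A3A with DMSO for no effect and wells lacking A3A enzyme for full effect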
The depositor's hits bear a star; i = inactive; ? = inconclusive; / = not tested or not shown; + = active, no number. Unless noted, how the calls were made is not given here.

SMILES	PHOSPHO1 block	A3G deaminase	MLLE-PAM2 inh	PABP FP inh	eIF4H inh	APOBEC3A inh
CCc1c(O)nc(SCC(=O)Nc2ccccc2OC)n(-c2ccccc2C)c1=O	1.2	2.3	45.8*	/	/	1.2
S=c1[nH]nc(-c2ccc(Cl)cc2)n1-c1ccc(Cl)cc1	-149.2	4.3	-29.0	i	-7.4	0.2
CCOC(=O)C1(Cc2ccccc2)CCCN(Cc2ccncc2)C1 (stereo not given)	0.9	-6.7	0.4	i	8.7	0.0
COc1ccccc1-n1cnnc1SCC(=O)c1cc(C)n(Cc2cccs2)c1C	63.4*	0.2	9.6	i	2.7	-0.6
O=[N+]([O-])c1ccc(Sc2n[nH]c(-c3ccc(Cl)cc3Cl)n2)nc1	67.3*	-2.1	22.2	i	-0.8	-1.7
O=C(Nc1ccc(F)cc1)Nc1ccc([N+](=O)[O-])cn1	-12.6	-1.0	8.2	+	3.0*	0.0
CC(=O)OC1(C)C=Cc2ccccc2C1=NS(=O)(=O)c1ccccc1 (stereo not given)	/	/	1.1	/	/	/
Cc1ccc(-c2n[nH]c(=S)n2/N=C/C=C/c2ccccc2[N+](=O)[O-])cc1	99.2*	1.9	-31.3	i	9.2	1.6
CCCCOc1ccc(C(=O)OCC(=O)NC2CCCC2)cc1	19.9	-7.2	4.2	i	-3.4	-4.0
CCCCn1c(-c2csc3c2CCC(C)C3)n[nH]c1=S (stereo not given)	84.1*	-3.8	-48.6	i	13.0	-8.1
O=C1C=CC(=Nc2ccc3c(c2)C(=O)c2ccccc2-3)O1	/	/	-0.8	/	/	/
Cc1ccc(Cn2c(SCC(C)C)nc3c2c(=O)[nH]c(=O)n3C)cc1	90.3*	28.8	-0.5	i	-11.3	-3.2
CC(=O)N1CC(=O)N(c2ccccc2)C1=O	/	-11.3	-5.8	i	-6.3	-7.3
CCc1c(O)nc(SCC(=O)NCc2ccco2)[nH]c1=O	16.0	-0.8	26.8	i	1.8	1.3
Oc1ccc(N=Cc2ccc(OCc3ccccc3)cc2)cc1	31.2	8.8	14.6	+	94.8*	7.3
COc1ccccc1N1CCN(/N=C/c2c(C)nn(-c3ccccc3)c2C)CC1	7.1	-4.0	40.5*	i	-6.1	-1.8
COC(=O)c1ccc(CSc2nc3ccc(C)cc3[nH]2)o1	76.5*	-5.5	-122.6	i	-12.3	-1.9
O=S(=O)(CCSc1nc2ccccc2s1)c1nc2ccccc2s1	75.7*	0.6	0.0	i	-2.6	2.7
CCCn1nc(NC(=O)CC(C)C)c2cc3ccccc3nc21	68.9*	-0.6	-87.8	i	-13.6	18.8
O=S(=O)(c1cccc(F)c1)N1CCN(c2nc(-c3cccnc3)nc3ccccc23)CC1	/	-3.7	-2.0	/	/	1.0
CCCCC[C@H](O)/C=C/[C@H]1C=CC(=O)[C@@H]1C/C=C\CCCC(=O)O	-6.3	/	/	+	94.0	/
CCOc1c(N2CCOCC2)c(=O)c1=O	51.4	-3.9	-0.1	i	4.2	-0.6
Cn1c(N)c(C#N)c2c(c1=S)COC(C)(C)C2	64.2*	-2.4	-87.2	i	8.4	-13.6
O=C(NCc1ccc(Cl)cc1Cl)C1CC(=O)N(Cc2ccccc2)C1 (stereo not given)	-14.2	0.1	15.0	i	-1.4	4.0
Cc1cc(C)cc(NC(=O)CCN2CCCC2)c1	-0.8	-17.7	-18.8	+	-12.2	-6.2
SMILES	PHOSPHO1 block	A3G deaminase	MLLE-PAM2 inh	PABP FP inh	eIF4H inh	APOBEC3A inh
O=Cc1cn(CCOc2ccccc2F)c2ccccc12	34.0	-4.9	-1.7	i	-12.0	-3.3
NC(=O)NCCC1=CCCCC1	28.0	-4.6	7.4	i	-0.8	0.0
CCOC(=O)/C(C#N)=N/Nc1ccccc1C#N	-6.2	-5.8	-7.6	i	0.5	-9.4
Cc1cccc(/C=N/NC(=O)Cn2nc(C)cc2C)n1	4.7	-1.6	3.8	+	102.5*	-0.5
Cc1cc(C)cc(N=Cc2[nH]c3ccc(Br)c(Cl)c3c2O)c1	-7.9	/	-9.6	+	?	/
O=C(NC(c1ccccc1)c1ccccc1)c1ccc(CO)cc1	11.0	0.2	-19.9	i	-8.2	22.1
Cc1cc(C)c(Nc2cc(S(=O)(=O)O)c(N)c3c2C(=O)c2ccccc2C3=O)c(C)c1	-6.2	/	15.4	+	92.3	/
O=C1C(Cl)=C(NCCc2ccccc2)C(=O)c2ccccc21	/	/	40.4*	/	/	/
CCOc1ccc(CCNC(=O)COn2nnc3ccc(S(=O)(=O)N4CCOCC4)cc32)cc1OCC	/	-8.9	-15.7	/	/	-3.0
CCOC(=O)C1(C)CCCN1C(=O)c1csnn1 (stereo not given)	/	/	18.3	/	/	/
O=C(NC(c1ccccc1)c1ccccc1)C1(c2cccs2)CCOCC1	24.5	-8.7	-7.9	+	?	-3.6
CC(=O)Nc1ccc(SC[C@H](Cc2ccccc2)N2CC[C@@H](O)CCC2=O)cc1	/	-2.0	40.6*	/	/	2.6
Cc1ccc(-c2cnc(SCC(=O)N3CCCc4ccccc43)n2C)cc1	76.8*	-5.7	-101.9	i	-10.3	-3.5
COc1ccc(N2C(=O)C(Cl)=C(Nc3ccccc3OC)C2=O)cc1	4.7	1.5	8.6	i	-4.4	0.7
CC(=N)C1=C(O)CC(c2ccccc2)CC1=O (stereo not given)	32.0	-4.6	-10.6	i	-9.3	-0.9
CCOC(=O)N1CCN(C(=O)CNC(=O)c2nn(-c3ccc(OC)cc3OC)c(=O)c3ccccc23)CC1	44.0	-1.1	5.0	i	-0.5	1.7
CCn1c(-c2cc(-c3ccc(OC(C)C)cc3)nc3ccccc23)n[nH]c1=S	97.4*	-1.4	-82.9	i	-4.5	1.3
O=C(O)c1ccc(NC(=O)C(c2ccccc2)c2ccccc2)cc1	18.9	-6.9	6.2	i	1.6	-4.5
Cc1nn(-c2cccc(Cl)c2)c2nc(-c3ccco3)cc(C(=O)O)c12	21.0	16.3	20.8	+	79.6*	39.4
Cc1ccc(C2C(C#N)=C(N)SC(N)=C2C#N)o1	101.9*	11.8	/	?	?	9.9
CCc1nnc(NC(=O)CN2C(=O)c3ccccc3C2=O)s1	74.0*	-3.4	8.9	i	3.2	-3.3
CN(C)c1ccc(/C=c2\sc3nc(-c4ccccc4)nn3c2=O)cc1	6.1	-9.4	/	i	-5.1	0.5
COc1ccc([C@@H]2C[C@H]3CN(Cc4ccccc4OC)C(=O)[C@]34CCCN24)cc1C	10.2	-6.9	-23.2	+	51.6*	-3.2
COc1ccccc1CN1CC(=O)N2CSC[C@H]2C1=O	5.5	-6.2	6.0	i	-1.4	-4.2
